Results: paper PMC7862700, “An all-to-all approach to the identification of sequence-specific readers for epigenetic DNA modifications on cytosine”

Columns and labels:
Assay in all cases: DAPPL (digital affinity profiling via proximity ligation, sequencing); 10 mM Tris-HCl pH 7.5, 50 mM NaCl, 1 mM DTT, 4% glycerol, room temperature, 30 min; GST-TFs on glutathione beads, 16-mer random dsDNA library, 0.1% formaldehyde crosslink after washing; high values mean tight binding
[1] = target: T1, FLI1 (Homo sapiens, UniProt Q01543 1-452); settings: protein: recombinant; tags: N-terminal GST; dsDNA, one strand shown
T1 sequence: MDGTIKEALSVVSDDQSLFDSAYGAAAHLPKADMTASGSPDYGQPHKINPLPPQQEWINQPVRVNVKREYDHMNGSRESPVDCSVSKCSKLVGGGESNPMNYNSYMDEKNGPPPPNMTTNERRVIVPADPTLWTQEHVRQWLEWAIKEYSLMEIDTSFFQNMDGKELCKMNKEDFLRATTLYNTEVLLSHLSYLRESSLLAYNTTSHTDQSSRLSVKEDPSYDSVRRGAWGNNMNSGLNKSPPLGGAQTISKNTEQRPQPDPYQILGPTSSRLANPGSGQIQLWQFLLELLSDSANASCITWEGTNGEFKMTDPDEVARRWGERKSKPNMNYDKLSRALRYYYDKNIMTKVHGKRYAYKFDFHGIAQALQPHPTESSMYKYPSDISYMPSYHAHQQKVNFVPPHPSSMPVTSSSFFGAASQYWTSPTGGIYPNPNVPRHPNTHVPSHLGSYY
Summary of the method: (§1)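 Pools of DNA-barcoded human transcription factors, expressed in yeast as GST fusions on glutathione beads and combined with a tag-only sample, were incubated with 200 nmole of a 16-mer random double-stranded DNA library. Incubation took 30 min at room temperature in Tris/NaCl/DTT/glycerol buffer and was followed by washing, 0.1% formaldehyde crosslinking, proximity ligation (BsaI/T4 ligase, 1 h, 37 °C), PCR amplification and sequencing on an Illumina NextSeq500. Binding signal is the ratio of a hexamer's read frequency for a factor to its frequency for the tag-only sample.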

[2] = target: T2, ELK1 (Homo sapiens, UniProt P19419 1-428); settings: protein: recombinant; tags: N-terminal GST; dsDNA, one strand shown
T2 sequence: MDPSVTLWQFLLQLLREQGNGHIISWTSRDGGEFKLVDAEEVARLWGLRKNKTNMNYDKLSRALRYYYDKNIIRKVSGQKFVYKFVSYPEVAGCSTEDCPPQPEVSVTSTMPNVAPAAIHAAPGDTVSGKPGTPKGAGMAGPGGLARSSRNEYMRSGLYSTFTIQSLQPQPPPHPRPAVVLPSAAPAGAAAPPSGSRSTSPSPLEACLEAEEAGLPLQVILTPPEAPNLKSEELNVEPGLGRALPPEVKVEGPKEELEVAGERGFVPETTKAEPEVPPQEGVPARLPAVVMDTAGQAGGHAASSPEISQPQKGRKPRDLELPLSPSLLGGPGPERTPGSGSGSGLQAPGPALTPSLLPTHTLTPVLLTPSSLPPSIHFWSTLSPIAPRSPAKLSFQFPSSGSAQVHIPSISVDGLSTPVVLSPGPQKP
Summary of the method: as §1

[3] = target: T3, GABPA (Homo sapiens, UniProt Q06546 1-454); settings: protein: recombinant; tags: N-terminal GST; dsDNA, one strand shown
T3 sequence: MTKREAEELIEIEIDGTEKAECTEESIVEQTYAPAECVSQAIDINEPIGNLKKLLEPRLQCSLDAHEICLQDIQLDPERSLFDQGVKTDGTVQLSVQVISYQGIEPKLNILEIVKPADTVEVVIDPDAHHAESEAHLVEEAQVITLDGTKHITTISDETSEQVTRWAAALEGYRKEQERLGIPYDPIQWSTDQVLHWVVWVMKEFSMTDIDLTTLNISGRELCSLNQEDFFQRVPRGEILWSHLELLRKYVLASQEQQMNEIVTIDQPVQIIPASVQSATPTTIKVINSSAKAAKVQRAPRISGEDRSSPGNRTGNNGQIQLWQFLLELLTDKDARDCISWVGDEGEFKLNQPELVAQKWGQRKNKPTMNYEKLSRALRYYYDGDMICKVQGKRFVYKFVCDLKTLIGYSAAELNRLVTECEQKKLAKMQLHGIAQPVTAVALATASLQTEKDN
Summary of the method: as §1

[4] = target: T4, ERG (Homo sapiens, UniProt P11308 1-479); settings: protein: recombinant; tags: N-terminal GST; dsDNA, one strand shown
T4 sequence: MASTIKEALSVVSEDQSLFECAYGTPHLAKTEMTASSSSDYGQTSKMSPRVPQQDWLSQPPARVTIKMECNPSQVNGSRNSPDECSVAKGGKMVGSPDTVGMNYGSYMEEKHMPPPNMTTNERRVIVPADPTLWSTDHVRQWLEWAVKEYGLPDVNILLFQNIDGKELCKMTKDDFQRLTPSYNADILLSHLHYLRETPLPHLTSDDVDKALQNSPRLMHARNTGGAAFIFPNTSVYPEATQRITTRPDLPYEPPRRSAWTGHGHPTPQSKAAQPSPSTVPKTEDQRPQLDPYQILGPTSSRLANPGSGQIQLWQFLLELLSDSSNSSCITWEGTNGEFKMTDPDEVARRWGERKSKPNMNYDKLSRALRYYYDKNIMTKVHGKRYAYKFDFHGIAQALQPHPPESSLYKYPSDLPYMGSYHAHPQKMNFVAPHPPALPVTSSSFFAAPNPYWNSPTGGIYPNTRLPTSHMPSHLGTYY
Summary of the method: as §1

[5] = target: ELF1 (Homo sapiens, UniProt P32519 1-619); settings: protein: recombinant; tags: N-terminal GST; dsDNA, one strand shown
ELF1, sequence (P32519 whole entry): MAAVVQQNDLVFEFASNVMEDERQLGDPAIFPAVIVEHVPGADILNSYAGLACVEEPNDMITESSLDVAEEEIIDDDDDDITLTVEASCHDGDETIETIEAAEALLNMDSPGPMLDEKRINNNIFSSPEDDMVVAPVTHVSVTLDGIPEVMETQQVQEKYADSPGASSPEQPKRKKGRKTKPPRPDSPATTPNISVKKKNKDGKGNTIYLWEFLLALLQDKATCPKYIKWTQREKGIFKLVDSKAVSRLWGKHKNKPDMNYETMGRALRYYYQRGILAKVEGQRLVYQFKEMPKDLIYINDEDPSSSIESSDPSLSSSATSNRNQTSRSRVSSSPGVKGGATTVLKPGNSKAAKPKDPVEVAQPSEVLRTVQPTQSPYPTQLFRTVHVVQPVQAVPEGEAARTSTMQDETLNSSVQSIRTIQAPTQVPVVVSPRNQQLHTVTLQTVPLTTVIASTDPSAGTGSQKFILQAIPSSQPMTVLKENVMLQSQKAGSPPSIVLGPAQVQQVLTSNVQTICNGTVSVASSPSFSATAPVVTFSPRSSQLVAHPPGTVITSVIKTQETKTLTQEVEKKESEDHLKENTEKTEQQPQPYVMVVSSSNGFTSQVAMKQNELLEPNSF
Summary of the method: as §1

[6] = target: T5, EHF (Homo sapiens, UniProt Q9NZC4 1-300); settings: protein: recombinant; tags: N-terminal GST; dsDNA, one strand shown
T5 sequence: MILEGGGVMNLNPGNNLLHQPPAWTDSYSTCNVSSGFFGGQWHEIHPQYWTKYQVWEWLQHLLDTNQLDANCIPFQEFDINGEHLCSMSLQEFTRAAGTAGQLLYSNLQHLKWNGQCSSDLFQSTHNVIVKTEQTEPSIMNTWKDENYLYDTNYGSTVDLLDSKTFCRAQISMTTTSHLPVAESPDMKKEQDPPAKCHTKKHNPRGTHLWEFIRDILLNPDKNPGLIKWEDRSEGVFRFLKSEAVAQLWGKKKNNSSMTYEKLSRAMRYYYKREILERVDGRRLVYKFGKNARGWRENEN
Summary of the method: as §1

[7] = target: SPI1 (Homo sapiens, UniProt P17947 1-270); settings: protein: recombinant; tags: N-terminal GST; dsDNA, one strand shown
Summary of the method: as §1

[8] = target: SPIB (Homo sapiens, UniProt Q01892 1-262); settings: protein: recombinant; tags: N-terminal GST; dsDNA, one strand shown
SPIB, sequence (Q01892 whole entry): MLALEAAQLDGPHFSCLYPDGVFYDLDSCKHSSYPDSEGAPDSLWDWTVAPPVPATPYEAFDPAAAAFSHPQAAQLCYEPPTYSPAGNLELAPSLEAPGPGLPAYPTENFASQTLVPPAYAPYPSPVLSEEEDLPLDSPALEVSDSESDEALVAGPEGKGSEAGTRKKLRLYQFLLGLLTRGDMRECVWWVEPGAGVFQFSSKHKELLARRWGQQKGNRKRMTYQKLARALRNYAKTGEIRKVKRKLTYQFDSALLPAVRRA
Summary of the method: as §1

[9] = target: T6, ELK3 (Homo sapiens, UniProt P41970 1-407); settings: protein: recombinant; tags: N-terminal GST; dsDNA, one strand shown
T6 sequence: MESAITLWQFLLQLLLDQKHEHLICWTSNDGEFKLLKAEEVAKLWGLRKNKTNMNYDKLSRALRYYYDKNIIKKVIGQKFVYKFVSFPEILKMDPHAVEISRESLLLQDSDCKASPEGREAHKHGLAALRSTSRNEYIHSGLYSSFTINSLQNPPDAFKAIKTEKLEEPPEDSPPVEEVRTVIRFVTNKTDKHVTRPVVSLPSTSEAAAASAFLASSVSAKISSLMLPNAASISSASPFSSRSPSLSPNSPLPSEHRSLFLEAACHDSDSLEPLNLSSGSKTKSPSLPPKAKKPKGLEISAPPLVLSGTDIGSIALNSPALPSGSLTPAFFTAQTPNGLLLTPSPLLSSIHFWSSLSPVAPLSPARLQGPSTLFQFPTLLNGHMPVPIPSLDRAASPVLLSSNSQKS
Summary of the method: as §1

[10] = target: T7, FEV (Homo sapiens, UniProt Q99581 1-238); settings: protein: recombinant; tags: N-terminal GST; dsDNA, one strand shown
T7 sequence: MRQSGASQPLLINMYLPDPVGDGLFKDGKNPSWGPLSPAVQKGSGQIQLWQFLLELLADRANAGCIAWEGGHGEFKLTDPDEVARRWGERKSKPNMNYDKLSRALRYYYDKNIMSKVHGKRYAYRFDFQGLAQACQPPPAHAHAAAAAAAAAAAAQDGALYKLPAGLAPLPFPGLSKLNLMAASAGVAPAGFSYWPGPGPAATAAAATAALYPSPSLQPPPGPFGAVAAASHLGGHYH
Summary of the method: as §1

[11] = target: ETV5 (Homo sapiens, UniProt P41161 1-510); settings: protein: recombinant; tags: N-terminal GST; dsDNA, one strand shown
ETV5, sequence (P41161 whole entry): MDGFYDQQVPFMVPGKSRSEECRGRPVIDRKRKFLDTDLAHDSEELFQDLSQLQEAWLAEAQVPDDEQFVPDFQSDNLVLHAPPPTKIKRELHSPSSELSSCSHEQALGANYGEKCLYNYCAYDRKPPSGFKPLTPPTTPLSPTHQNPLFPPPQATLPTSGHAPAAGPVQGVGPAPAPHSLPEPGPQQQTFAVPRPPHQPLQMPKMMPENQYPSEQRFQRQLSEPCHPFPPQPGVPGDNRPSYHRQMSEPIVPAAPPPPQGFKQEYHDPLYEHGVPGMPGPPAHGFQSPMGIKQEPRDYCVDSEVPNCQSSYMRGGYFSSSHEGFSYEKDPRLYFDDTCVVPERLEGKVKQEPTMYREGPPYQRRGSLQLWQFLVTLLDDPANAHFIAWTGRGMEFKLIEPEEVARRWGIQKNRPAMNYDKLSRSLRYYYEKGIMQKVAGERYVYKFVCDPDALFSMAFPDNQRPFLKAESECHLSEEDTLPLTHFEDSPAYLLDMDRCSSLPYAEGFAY
Summary of the method: as §1

[12] = target: HSF1 (Homo sapiens, UniProt Q00613 1-529); settings: protein: recombinant; tags: N-terminal GST; chain copies: 3; dsDNA, one strand shown
HSF1, sequence (Q00613 whole entry): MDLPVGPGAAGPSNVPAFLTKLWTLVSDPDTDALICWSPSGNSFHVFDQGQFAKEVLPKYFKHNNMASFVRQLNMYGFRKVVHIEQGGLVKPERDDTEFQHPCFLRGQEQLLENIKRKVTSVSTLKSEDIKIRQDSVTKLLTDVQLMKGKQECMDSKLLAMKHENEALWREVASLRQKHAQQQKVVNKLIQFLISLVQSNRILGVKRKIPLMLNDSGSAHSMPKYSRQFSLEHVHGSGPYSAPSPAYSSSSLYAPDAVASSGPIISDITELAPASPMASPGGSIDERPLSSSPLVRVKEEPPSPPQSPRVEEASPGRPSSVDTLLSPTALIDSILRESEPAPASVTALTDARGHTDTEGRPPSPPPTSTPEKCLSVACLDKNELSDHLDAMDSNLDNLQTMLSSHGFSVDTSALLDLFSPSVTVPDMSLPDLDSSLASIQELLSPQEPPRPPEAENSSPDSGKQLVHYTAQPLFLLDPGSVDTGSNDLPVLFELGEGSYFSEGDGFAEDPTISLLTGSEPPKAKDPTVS
Summary of the method: as §1

[13] = target: T8, SPIC (Homo sapiens, UniProt Q8N5J4 1-248); settings: protein: recombinant; tags: N-terminal GST; dsDNA, one strand shown
T8 sequence: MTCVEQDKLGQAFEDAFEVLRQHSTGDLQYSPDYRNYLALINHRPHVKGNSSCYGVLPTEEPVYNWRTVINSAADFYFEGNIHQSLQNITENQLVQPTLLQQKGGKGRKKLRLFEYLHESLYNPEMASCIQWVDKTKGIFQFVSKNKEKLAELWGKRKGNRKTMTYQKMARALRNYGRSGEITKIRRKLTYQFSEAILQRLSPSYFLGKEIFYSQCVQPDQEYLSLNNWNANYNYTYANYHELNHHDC
Summary of the method: as §1

[14] = target: ELF4 (Homo sapiens, UniProt Q99607 1-663); settings: protein: recombinant; tags: N-terminal GST; dsDNA, one strand shown
ELF4, sequence (Q99607 whole entry): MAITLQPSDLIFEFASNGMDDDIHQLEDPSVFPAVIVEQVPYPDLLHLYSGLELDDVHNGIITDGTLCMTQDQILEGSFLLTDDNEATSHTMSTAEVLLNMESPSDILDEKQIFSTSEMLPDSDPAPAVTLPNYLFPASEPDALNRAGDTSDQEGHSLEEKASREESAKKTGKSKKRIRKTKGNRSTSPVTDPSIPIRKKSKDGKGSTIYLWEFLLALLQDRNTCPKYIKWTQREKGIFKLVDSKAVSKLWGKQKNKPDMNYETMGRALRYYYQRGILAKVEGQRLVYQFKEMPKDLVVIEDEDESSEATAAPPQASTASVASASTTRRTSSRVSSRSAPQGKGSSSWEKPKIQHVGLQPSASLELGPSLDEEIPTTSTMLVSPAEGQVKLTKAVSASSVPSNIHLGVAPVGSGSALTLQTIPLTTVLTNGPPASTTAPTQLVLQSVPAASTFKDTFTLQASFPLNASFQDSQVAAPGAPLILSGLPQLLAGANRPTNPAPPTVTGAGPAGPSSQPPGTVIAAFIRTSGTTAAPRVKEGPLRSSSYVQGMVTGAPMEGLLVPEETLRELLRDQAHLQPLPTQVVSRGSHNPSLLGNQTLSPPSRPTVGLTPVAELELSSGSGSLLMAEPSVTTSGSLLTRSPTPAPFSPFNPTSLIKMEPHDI
Summary of the method: as §1

[15] = target: T9, ELK4 (Homo sapiens, UniProt P28324-2 1-405); settings: protein: recombinant; tags: N-terminal GST; dsDNA, one strand shown
T9 sequence: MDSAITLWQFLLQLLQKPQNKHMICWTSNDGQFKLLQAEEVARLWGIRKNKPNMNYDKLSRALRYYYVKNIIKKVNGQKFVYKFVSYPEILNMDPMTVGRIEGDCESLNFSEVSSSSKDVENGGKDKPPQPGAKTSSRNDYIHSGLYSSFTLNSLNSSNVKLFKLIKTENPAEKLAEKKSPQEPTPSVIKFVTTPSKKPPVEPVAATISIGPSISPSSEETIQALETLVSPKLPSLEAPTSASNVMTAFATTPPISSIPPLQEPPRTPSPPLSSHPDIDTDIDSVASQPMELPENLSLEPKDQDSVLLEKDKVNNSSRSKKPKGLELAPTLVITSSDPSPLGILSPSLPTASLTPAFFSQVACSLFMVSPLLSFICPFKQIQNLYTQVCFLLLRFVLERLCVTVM
Summary of the method: as §1

[16] = target: T10, ETV2 (Homo sapiens, UniProt O00321 1-342); settings: protein: recombinant; tags: N-terminal GST; dsDNA, one strand shown
T10 sequence: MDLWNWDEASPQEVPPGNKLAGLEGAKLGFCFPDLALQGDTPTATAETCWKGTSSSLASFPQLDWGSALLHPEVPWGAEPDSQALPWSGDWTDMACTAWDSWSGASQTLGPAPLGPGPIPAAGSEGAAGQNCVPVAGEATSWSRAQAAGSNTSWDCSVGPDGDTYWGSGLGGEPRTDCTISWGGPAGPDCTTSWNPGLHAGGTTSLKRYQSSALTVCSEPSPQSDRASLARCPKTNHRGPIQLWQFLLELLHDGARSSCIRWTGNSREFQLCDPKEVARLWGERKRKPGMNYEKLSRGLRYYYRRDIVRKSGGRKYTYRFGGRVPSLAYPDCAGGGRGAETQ
Summary of the method: as §1

[17] = target: T11, ELF3 (Homo sapiens, UniProt P78545 1-371); settings: protein: recombinant; tags: N-terminal GST; dsDNA, one strand shown
T11 sequence: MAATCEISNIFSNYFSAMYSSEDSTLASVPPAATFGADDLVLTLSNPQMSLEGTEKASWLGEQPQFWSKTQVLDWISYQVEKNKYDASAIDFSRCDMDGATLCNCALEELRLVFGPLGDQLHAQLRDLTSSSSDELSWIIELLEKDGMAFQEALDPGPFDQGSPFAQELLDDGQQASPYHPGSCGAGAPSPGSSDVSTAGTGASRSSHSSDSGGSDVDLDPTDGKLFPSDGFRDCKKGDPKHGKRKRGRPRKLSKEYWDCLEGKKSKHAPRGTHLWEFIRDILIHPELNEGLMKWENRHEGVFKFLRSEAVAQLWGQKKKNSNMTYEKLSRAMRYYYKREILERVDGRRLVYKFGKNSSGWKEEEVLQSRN
Summary of the method: as §1

[18] = target: CRX (Homo sapiens, UniProt O43186 1-299); settings: protein: recombinant; tags: N-terminal GST; dsDNA, one strand shown
CRX, sequence (O43186 whole entry): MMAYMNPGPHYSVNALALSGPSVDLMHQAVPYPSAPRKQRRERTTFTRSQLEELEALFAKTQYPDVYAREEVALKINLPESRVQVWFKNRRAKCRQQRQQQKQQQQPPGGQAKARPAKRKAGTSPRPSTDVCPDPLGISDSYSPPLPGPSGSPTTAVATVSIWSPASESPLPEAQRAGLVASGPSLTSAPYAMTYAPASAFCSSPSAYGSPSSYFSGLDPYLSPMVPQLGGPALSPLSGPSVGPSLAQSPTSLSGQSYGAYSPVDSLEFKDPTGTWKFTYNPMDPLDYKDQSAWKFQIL
Summary of the method: as §1

[19] = target: ETV1 (Homo sapiens, UniProt P50549 1-477); settings: protein: recombinant; tags: N-terminal GST; dsDNA, one strand shown
ETV1, sequence (P50549 whole entry): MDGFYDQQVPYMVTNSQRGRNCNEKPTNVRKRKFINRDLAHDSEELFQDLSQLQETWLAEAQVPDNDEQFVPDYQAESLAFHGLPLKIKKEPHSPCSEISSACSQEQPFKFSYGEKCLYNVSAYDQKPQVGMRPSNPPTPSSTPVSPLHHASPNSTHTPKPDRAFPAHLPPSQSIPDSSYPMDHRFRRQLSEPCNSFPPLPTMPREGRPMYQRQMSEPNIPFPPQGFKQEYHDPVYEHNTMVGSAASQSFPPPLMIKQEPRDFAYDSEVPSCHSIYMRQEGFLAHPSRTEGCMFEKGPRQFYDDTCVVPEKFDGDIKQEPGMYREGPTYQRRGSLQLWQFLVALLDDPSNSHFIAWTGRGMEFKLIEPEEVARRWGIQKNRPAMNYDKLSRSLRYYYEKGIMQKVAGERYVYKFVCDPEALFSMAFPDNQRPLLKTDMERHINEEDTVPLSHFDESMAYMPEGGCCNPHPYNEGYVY
Summary of the method: as §1

TTTGAC
binding signal [1]: 1.57 fold enrichment (6-mer frequency, TF over GST control)
binding signal [2]: 1.59 fold enrichment (6-mer frequency, TF over GST control)
binding signal [3]: 1.55 fold enrichment (6-mer frequency, TF over GST control)
binding signal [4]: 1.45 fold enrichment (6-mer frequency, TF over GST control)
binding signal [5]: 1.4 fold enrichment (6-mer frequency, TF over GST control)
binding signal [6]: 1.35 fold enrichment (6-mer frequency, TF over GST control)
binding signal [7]: 1.34 fold enrichment (6-mer frequency, TF over GST control)
binding signal [8]: 1.35 fold enrichment (6-mer frequency, TF over GST control)
binding signal [9]: 1.34 fold enrichment (6-mer frequency, TF over GST control)
binding signal [10]: 1.37 fold enrichment (6-mer frequency, TF over GST control)
binding signal [11]: 1.5 fold enrichment (6-mer frequency, TF over GST control)
binding signal [12]: 1.35 fold enrichment (6-mer frequency, TF over GST control)
binding signal [13]: 1.3 fold enrichment (6-mer frequency, TF over GST control)
binding signal [14]: 1.47 fold enrichment (6-mer frequency, TF over GST control)
binding signal [15]: 1.41 fold enrichment (6-mer frequency, TF over GST control)
binding signal [16]: 1.5 fold enrichment (6-mer frequency, TF over GST control)
binding signal [17]: 1.39 fold enrichment (6-mer frequency, TF over GST control)
binding signal [18]: 1.37 fold enrichment (6-mer frequency, TF over GST control)
binding signal [19]: 1.42 fold enrichment (6-mer frequency, TF over GST control)
